Compound activity deposited in PubChem BioAssay by National Center for Advancing Translational Sciences (NCATS).
Shown are actives, neighbours in structure and some others; about 19% of the full set was active somewhere.
TGFb SMAD3 inh – qHTS for Inhibitors of TGF-b. HepG2 CAGA-GFP TGF-b/SMAD3 reporter, GFP fluorescence, 18 h; TGF-beta stimulated, 500 pg/mL final. actives 1.2% (n = 410,000). Potency, µM (top dose mostly 46.1 µM), for the others: at the top dose activity, negative = inhibition, actives largely listed as inhibitors. AID 588855, 2011; note: potency is the fitted concentration of half-maximal effect; % is set by controls: 0 for no effect and ±100 for the full control effect; nearly all actives have a fitted effect of over 65% in size
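Per well, imaged GFP fluorescence of HEPG2 CAGA-GFP cells gives the signal; cells get compound, then TGF-beta (500 pg/mL final), 18 h at 37 degrees C; %Activity versus -TGF-beta and +DMSO controls.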
IL-1B inflam inh – qHTS for Inhibitors of Inflammasome Signaling: IL-1-beta AlphaLISA Primary Screen; THP-1 LPS/ATP IL-1B secretion, AlphaLISA, 16 h; active compounds read low; activity change, % at 57.5 µM; actives 4.7% (n = 360,000); in the data active = activity change below about -50%; inconclusive = mostly about -30% to -49%; note: % is set by controls: 0 for no effect and ±100 for the full control effect
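Secreted IL-1B measured by AlphaLISA bead assay after 16 h compound exposure of THP-1 cells; compounds (final up to 57.5 uM) added 1 h before LPS (250 ng/mL) and ATP (1.25 mM) stimulation; lower signal means less secretion.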
DT40 TDP1 CPT – qHTS for Inhibitors of human tyrosyl-DNA phosphodiesterase 1 (TDP1): qHTS in cells in presence of CPT | Potency, µM (doses to about 46.2 µM), for inactives: top-dose activity change, negative = growth inhibition, usual class: inhibitors | chicken DT40 Tdp1-/-;hTDP1 cells + 20 nM CPT, ATP luminescence, 48 h | actives 12% (n = 420,000); note: potency is the fitted concentration of half-maximal effect; % is set by controls: 0 for no effect and ±100 for the full control effect; nearly all actives have a fitted effect of over 55% in size
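Chicken DT40 Tdp1-/- cells complemented with human TDP1, 400 cells/well, exposed to compounds plus 20 nM camptothecin for at least 48 h at 37 C; viability read as ATP content by CellTiter-Glo luminescence.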
HepG2 tox – qHTS for Inhibitors of TGF-b: Cytotox Counterscreen. HepG2 CAGA-GFP viability, ATP luminescence, 18 h. Potency, µM (doses to about 46.1 µM), for the others: at the highest dose activity change, negative = cytotoxicity, usual class: cytotoxic. actives 0.76% (n = 410,000); note: potency is the fitted concentration of half-maximal effect
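CellTiter-Glo luminescence gave cytotoxicity after 18 hours at 37 degrees C. The cells were HepG2 CAGA-GFP in 1% FBS DMEM, stimulated with 500 pg/mL TGF-beta after compound addition. %Activity was normalised to no-cell wells (complete cell-killing) and DMSO (no toxicity), and curves were fitted and classified.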
TDP1 block – qHTS Assay for Inhibitors of Tyrosyl-DNA Phosphodiesterase (TDP1) | Tyrosyl-DNA phosphodiesterase 1 (Homo sapiens), Q9NUW8 | recombinant TDP1, AlphaScreen DNA substrate cleavage | Potency, µM (series often up to 130 µM), for the others: at the highest dose activity change, negative = inhibition, hits mostly inhibitors | actives 0.28% (n = 350,000); note: potency is the fitted concentration of half-maximal effect; % is set by controls: 0 for no effect and ±100 for the full control effect; nearly all actives have a fitted effect of over 40% in size
Target sequence (Q9NUW8 whole entry, looked up): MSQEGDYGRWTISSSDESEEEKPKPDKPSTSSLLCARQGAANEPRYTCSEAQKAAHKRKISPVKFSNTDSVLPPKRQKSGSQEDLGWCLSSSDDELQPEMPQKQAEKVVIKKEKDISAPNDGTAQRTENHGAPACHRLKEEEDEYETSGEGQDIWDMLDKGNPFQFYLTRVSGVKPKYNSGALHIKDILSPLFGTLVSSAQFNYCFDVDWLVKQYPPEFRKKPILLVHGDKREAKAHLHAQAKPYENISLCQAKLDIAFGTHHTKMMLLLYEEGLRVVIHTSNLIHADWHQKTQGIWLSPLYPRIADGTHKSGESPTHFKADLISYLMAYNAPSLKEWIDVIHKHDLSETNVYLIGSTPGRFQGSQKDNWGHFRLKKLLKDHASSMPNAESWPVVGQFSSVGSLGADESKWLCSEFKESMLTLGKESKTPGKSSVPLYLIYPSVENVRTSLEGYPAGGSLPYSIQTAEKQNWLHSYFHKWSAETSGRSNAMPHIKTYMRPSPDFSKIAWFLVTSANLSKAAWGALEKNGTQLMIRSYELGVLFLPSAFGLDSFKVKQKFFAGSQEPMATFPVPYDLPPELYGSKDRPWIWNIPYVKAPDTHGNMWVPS
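Recombinant human Tdp1 (E. coli-expressed, 1 nM final) preincubated with compounds 15 min at room temperature, then 5'-biotin/3'-phosphotyrosine-FITC DNA substrate (15 nM final) added for 5 min. AlphaScreen beads (10 ug/ml final) added 10 min; cleavage lowers signal.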
DT40 TDP1 no CPT – qHTS for Inhibitors of human tyrosyl-DNA phosphodiesterase 1 (TDP1): qHTS in cells in absence of CPT; DT40 Tdp1-/- hTDP1 cells, no CPT, ATP luminescence, 48 h; Potency, µM (top dose mostly 46.2 µM), for the others: at the top dose activity change, negative = growth inhibition, most hits filed as inhibitors; actives 15% (n = 420,000); AID 686978, 2013; note: potency is the fitted concentration of half-maximal effect; % is set by controls: 0 for no effect and ±100 for the full control effect; nearly all actives have a fitted effect of over 55% in size
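Cells were dispensed at 400 per well, compounds added by pin tool, plates incubated ≥48 hr at 37 °C, then CellTiter-Glo added for 30 min at room temperature before luminescence reading. Line: DT40 Tdp1-/- complemented with hTDP1; camptothecin omitted.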
An asterisk follows results filed as active; ? = inconclusive; . = no result shown; [ ] = dose if it differs, or a comment. Unless noted, calls come from the whole dose curve; as a rule, active = well fitted curve in the direction sought with a large enough effect; inconclusive = small, poorly fitted or top-dose-only effect, or another doubt; inactive = no such curve, though single readings can be large; an effect the other way counts as inactive or inconclusive.

SMILES	TGFb SMAD3 inh	IL-1B inflam inh	DT40 TDP1 CPT	HepG2 tox	TDP1 block	DT40 TDP1 no CPT
Cc1nc(N)ncc1CCC1OCCO1	2%	4	2%	10%	.	-12%
O=C(NCc1ccc(F)cc1)c1cnc(N2CCOCC2)c2ccccc12	7%	.	?	6%	0%	16µM*
N#CC1(C#N)COC23CCCCC2C1(C#N)C(=N)O3 (centres undefined)	-5%	-53*	5.8µM*	-22%	-6%	5.8µM*
Cc1ccc(CNC(=O)C2CCCN(S(=O)(=O)c3ccc4c(ccn4C)c3)C2)cc1 (centres undefined)	1%	.	-11%	0%	2%	-6%
CCOC(=O)c1c(C)oc2nc(C)nc(N3CCN(c4ccccc4F)CC3)c12	3%	.	15µM*	5%	-5%	7.3µM*
COc1ccccc1C(=O)NC(=S)Nc1ccc(Cc2ccncc2)cc1	?	29	?	-32%	.	18µM*
Cc1cc(C(=O)Nc2nc(-c3ccccn3)cs2)ccc1[N+](=O)[O-]	?	107	2.3µM*	-26%	9%	2.9µM*
Oc1c(C(c2ccccc2F)N2CCN(Cc3ccccc3)CC2)sc2nc(-c3ccco3)nn12 (centres undefined)	?	.	2%	-9%	10%	-21%
CC(C)Cn1c(N)c(C(=O)COC(=O)c2cnc(Cl)c(Cl)c2)c(=O)n(C)c1=O	-6%	-25	18µM*	18%	1%	?
C=CC[C@@H](CC(=O)N[C@@H](CO)Cc1ccccc1)C(=O)N[C@H](COC(=O)[C@@H](CC=C)Cc1ccc(F)cc1)Cc1ccccc1	-3%	14	?	3%	0%	?
CCOC(=O)[C@]12CCC=C1N(Cc1ccc(Cl)cc1Cl)C(=O)[C@H](CC(=O)NCc1cccc3ccccc13)C2	.	-30	?	.	.	23µM*
CCc1sc(Nc2cccc(Cl)c2)nc1-c1cc2cccc(OC)c2oc1=O	-19%	.	?	0%	-2%	16µM*
COc1ccc(-c2csc(NC(=O)c3c(OC)cccc3OC)n2)cc1	5%	-18	-30%	14µM*	2%	?
Cc1sc(N/N=C/c2cc([N+](=O)[O-])ccc2O)nc1-c1ccccc1	7%	7	15µM*	-6%	3%	15µM*
O=C(CSc1nc2cc(Cl)ccc2s1)NC(=O)NCc1ccco1	-7%	25	-13%	-2%	-3%	?
COc1ccc(-c2cc(C(=O)Nc3cc(C)nn3-c3ccccc3)no2)cc1	3%	23	-1%	-21%	-3%	-16%
COc1ccc(C2c3cc4c(cc3OC(N3CCOCC3)C2C)OCO4)c(OC)c1 (centres undefined)	?	22	5.2µM*	-15%	.	4.1µM*
CC(C)N1CCN(c2ccc(S(=O)(=O)N3CCOCC3)cn2)CC1	-7%	-15	0%	-3%	0%	16%
COc1cc(NC(=O)CSc2cc(=O)n(C)c3ccccc23)cc(OC)c1OC	39%	.	10µM*	-8%	0%	?
COC(=O)c1[nH]c2ccc(C)cc2c1NC(=O)CN1CCc2cc(OC)c(OC)cc2C1	2%	-12	16µM*	-17%	3%	23µM*
COC(=O)C[C@H]1c2ccccc2C2=C(C[C@@H](C)[C@H]3C(=O)N(c4ccccc4)C(=O)[C@@H]23)N1C(=O)OC	.	.	.	.	16%[12.3 µM]	.
